One test deals with GRAMD1C. The test can be described thus: pooled miR-30 sensor sort-seq; sequence = guide strand. The note with it: shRNA.
As to TATTCTTCTGAATAGTTTCTGC, the sensor-assay potency score (higher = more potent) is -0.573. The sequence TTCATTTTTATTCAAGTCCAGT had a sensor-assay potency score (higher = more potent) of -0.865. Same read-out and setting: to TTGATAGTCAGTACACTTGTAC belongs 0.115.

With TAACTCTTGAAAAAATATCTGA, the sensor-assay potency score (higher = more potent) is -0.51. Same read-out and setting: to TTTTGATGAATTTCCATCGAAT belongs -0.801; to ATAATCATCATCAACATGCAGA, 0.0723.

For TTATTTAGTAGATCAAACGTTT, the sensor-assay potency score (higher = more potent) is -0.243. With TATAAAGCAACTTACTTCGATA, the sensor-assay potency score (higher = more potent) is -0.838. TACATCTTCCTGTAAGTCGGTG yielded a sensor-assay potency score (higher = more potent) of -0.625. On to TAACAAATCTGATTCAAGCTGT, for which the sensor-assay potency score (higher = more potent) came to 0.354. Still for that read-out and setting: to TTGCTATAGAAACATAGCCAGT belongs -1.61; to TAGTCCTCCAAAGAACTCCAGG, -0.901.

The target of a further test is GRHL3. The test is described as above. The note with it: shRNA.
TTGCATTTCTTGTAGACTTTGT: the sensor-assay potency score (higher = more potent) was -0.218. TTTAGCAGCCGCACAGACCTGA: the sensor-assay potency score (higher = more potent) is -0.237. Still for that read-out and setting: to TTGATCTGGCAGACAGCACGGT belongs -0.0201; to TAGGTCGTCTCATTGCCCCTGA, 0.415; to TAGTGTAAGAGAATTTCTGCAA, 0.49. Sequence TATTCTTCTTGAGCAAATCTGG had a sensor-assay potency score (higher = more potent) of -0.748. Same read-out and setting: to TCACAGAAGATCTTGATCTGGC belongs 0.419.

In turn, TTGACTAAGATTCCTCGCTTGC came in with a sensor-assay potency score (higher = more potent) of -0.416. In the case of TTTTGTGAGGAAAAGTCTGTGC, the sensor-assay potency score (higher = more potent) is -0.211.

TTTTCTAGGTACGTCTTCCAGG yielded a sensor-assay potency score (higher = more potent) of -0.466. On the same count and under the same terms, to TTTGTGGCAGCTGTCAACGGGT belongs -0.745.

(Values after the OligoGym collection.)
Also: reference of the scale not given here.
